Assay results: the supplement of paper PMC6555819

Experiments:
Assay in all cases: PBM binding z-score (relative to random genomic background probes); higher = stronger binding; sequences stand for … in GC…GCGATTGACAGCGTAGAATGAAGG
[1] = test system: RARb homodimer (NR concentration 270 nM)
Summary of the method: (§1)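 Each nuclear receptor dimer, without ligand, was incubated for 1 h on custom Agilent 4×180K protein-binding microarrays. Binding was detected with antibodies against each partner (one per run), and scanned fluorescence was regression-normalized. The binding z-scores are referenced to random human genomic background probes.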

[2] = test system: RARg:RXRa (NR concentration 270 nM, RXRa partner concentration 90 nM)
Summary of the method: as §1

[3] = test system: RARg homodimer (NR concentration 270 nM)
Summary of the method: as §1

[4] = test system: RXRa DBDmut IVT, anti-RXR (DBD mutation: RXRa K156A/R161A, NR concentration 90 nM)
Summary of the method: as §1

[5] = test system: RXRa homodimer (NR concentration 180 nM)
Summary of the method: as §1

[6] = test system: THRa:RXRa (NR concentration 90 nM, RXRa partner concentration 90 nM)
Summary of the method: as §1

[7] = test system: THRa homodimer (NR concentration 90 nM)
Summary of the method: as §1

[8] = test system: VDR homodimer (NR concentration 270 nM)
Summary of the method: as §1

Row | Sequence | PBM binding z-score [1] | PBM binding z-score [2] | PBM binding z-score [3] | PBM binding z-score [4] | PBM binding z-score [5] | PBM binding z-score [6] | PBM binding z-score [7] | PBM binding z-score [8]
1 | CCTACTGGGCCACGAAAGGTCAGTGATTCAGTGA | 3.87 | 3.69 | 4.04 | -0.37 | 3.1 | 3.1 | 0.0818 | 0.0755
2 | GCGACGGGGGCATCAGCAGGTTACCATAACTTAA | 2.43 | 5.01 | 2.7 | 3.03 | 3.26 | 3.25 | 1.61 | 1.88
3 | GCTGCTAGGTCAACTGATGGTCAGCTATAGCTCG | 3.72 | 5.34 | 5.69 | 1.79 | 3.41 | 3.03 | 1.11 | -0.0243
4 | TTACCAACGTGAGCTGAGGTCGTTGATCCAACTC | 0.839 | 0.0093 | -0.366 | 0.168 | 0.547 | 2.48 | 1.5 | 2.12
5 | CTCGAAAGGTCGGTTTAGGTGAGTATACGGATAA | 1.77 | 2.33 | 2.31 | 1.26 | 1.8 | 4.51 | 0.786 | 1.04
6 | CAAACTAGGTCACGAAAGGTCAGAGTCGAATGAC | 5.65 | 7.33 | 7.81 | 2.37 | 7.38 | 4.84 | 2.26 | 2.55
7 | CCTCGGAGGACAACAGAAGGTCAGAGCTGCCAGA | 3.55 | 3.3 | 3.27 | 0.274 | 1.54 | 2.36 | 0.481 | 0.506
8 | TCTATTAGTTGAATAGGGCAACCGAAACAGCGGA | 0.977 | 0.99 | 0.765 | 0.685 | 0.759 | 0.247 | -0.423 | -0.139
9 | TCTTGTAGATCAGCAGGGTAAGAAAGCTGGCCAA | -0.187 | -0.327 | -0.5 | 0.581 | -0.0542 | -0.165 | -0.567 | -0.255
10 | AATACAGGGACACTAGGCCAGAGTAGGTACGAAT | 0.487 | 0.347 | 0.984 | 0.0578 | -0.151 | 0.812 | 0.241 | 0.347
11 | TCTATTAGCTGATTAGGGCAACCGAAACAGCGGA | -0.0375 | 0.212 | 0.313 | 0.509 | 0.233 | 0.211 | -0.143 | -0.58
12 | TCTTGTAGATCAGCAGGTTAAGACAGCTGGCCAA | 0.0345 | 0.0307 | -0.276 | 0.415 | 0.431 | 0.272 | -0.416 | -0.184
13 | TCAGACAGGTGAAGGTAAGTCAGGTACGCAGTCG | 1.09 | 0.505 | 0.581 | 1.17 | 0.716 | 0.959 | 0.538 | 0.0228
14 | CAAACTATGTCAAGAGGTCAAAGTCCGCTTCCCG | 4.59 | 5.95 | 5.29 | 2.09 | 6.87 | 3.65 | 1.79 | 4.22
15 | CGTCCAAGGTCAAGGCTAGGTCAGTGAAAGCATT | 4.89 | 7.82 | 7.4 | 3.43 | 6.77 | 4.49 | 3.29 | 2.58
16 | TCTGCTAGGTCAACGATGGTCAGCTATTCTGCTA | 3.16 | 3.99 | 4.93 | 0.833 | 2.46 | 3.03 | 0.599 | -0.371
17 | TCTGCTAGGTCAACGATGGTCAGATAATCTGCTA | 3.47 | 3.89 | 5.5 | 0.978 | 3.11 | 3.17 | 0.478 | -0.329
18 | AATACAGGGTTATCGTAGGCCAGAGTACGCACAG | 1.09 | 1.52 | 1.11 | 0.484 | 2.28 | 3.61 | 0.15 | 1.12
19 | AGAACGCGGGCACGCTGAGTTGATAGCAGAGTAG | -0.459 | 0.0245 | 0.351 | -0.368 | 0.141 | -0.476 | -1.01 | 0.0842
20 | GCTGCTAAGTCAGGTTGGTCAGCTAACGGGTACG | 0.212 | -0.383 | -0.568 | -0.027 | -0.344 | -0.197 | -0.581 | -0.246
21 | CGAACTAGGTCATCCGGGACAGTGAATACATTGA | 2.87 | 3.87 | 4.59 | 2.41 | 2.75 | 3.58 | 1.84 | 1.96
22 | TAGCCTAGGTCAGATCGGGCCAGTATTCGCTATA | 2.1 | 2.86 | 3.71 | -0.442 | 1.37 | 4.14 | -0.138 | -0.518
23 | GCTATTAGTTGAAAGGGCAACGGAATGATTCTCG | 1.94 | 1.36 | 1.26 | 0.668 | 1.2 | 0.463 | -0.221 | 0.0426
24 | CCTCAAAGTTCAACTAAGGTAACGTAAAGCACGC | 4.3 | 6.18 | 6.74 | 4.41 | 5.11 | 5.29 | 2.38 | 4.44
25 | TGAATGAGGTTAGAAGATCAGGGAACGTTGCAAA | 0.0495 | 0.98 | 0.936 | -0.437 | 1.17 | 1.13 | -0.107 | -0.169
26 | AGAATGAGGTTCTACGTAGATCAGGGAAGAAAGT | -0.327 | -0.12 | 0.0722 | 0.025 | -0.0793 | -0.0436 | -0.709 | -0.322
27 | CAGACTAGGTCACGAAAGGTCAAAGTCGAATGAC | 5.63 | 7.9 | 8.73 | 2.27 | 8.34 | 4.96 | 2.29 | 4.05
28 | CGTCCATGGTCAGAGAGGTCAGTGAATGCCGAGT | 4.09 | 3.16 | 4 | 0.839 | 2.97 | 2.58 | 0.835 | 2.63
